Screens: PubChem BioAssay, National Center for Advancing Translational Sciences (NCATS)
Rab9 promoter act: qHTS Assay for Rab9 Promoter Activators | Huh7 Rab9 promoter-luciferase reporter, luminescence, 24 h | Potency, µM (titrated, usually from 9.22 µM), inactives show top-dose activation, negative = inhibition, hits mostly activators | hit rate 2.8% among 320,000 | AID 485297, 2010; also: % of control where 0% means no effect; nearly all actives have a fitted effect of over 60% in size
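Promoter activation is measured as luciferase luminescence in Huh7 cells stably transfected with a Rab9 promoter–luciferase construct, following 24 h compound exposure at 37 °C and 10 min reagent incubation at ambient temperature.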
FLuc modulator: qHTS profiling assay for firefly luciferase inhibitor/activator using purifed enzyme and Km concentrations of substrates (counterscreen for miR-21 project); Luciferin 4-monooxygenase (Photinus pyralis), P08659; purified FLuc, Km substrates, luminescence inhibition; Potency, µM (top dose mostly 57.5 µM), for the others: at the top dose activity change, negative = inhibition, most hits filed as inhibitors; hit rate 6.9% among 360,000;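 also: plate controls were vehicle for no effect and reference inhibitor for full effect; nearly all actives have a fitted effect of over 55% in size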
Target sequence (P08659 whole entry, looked up): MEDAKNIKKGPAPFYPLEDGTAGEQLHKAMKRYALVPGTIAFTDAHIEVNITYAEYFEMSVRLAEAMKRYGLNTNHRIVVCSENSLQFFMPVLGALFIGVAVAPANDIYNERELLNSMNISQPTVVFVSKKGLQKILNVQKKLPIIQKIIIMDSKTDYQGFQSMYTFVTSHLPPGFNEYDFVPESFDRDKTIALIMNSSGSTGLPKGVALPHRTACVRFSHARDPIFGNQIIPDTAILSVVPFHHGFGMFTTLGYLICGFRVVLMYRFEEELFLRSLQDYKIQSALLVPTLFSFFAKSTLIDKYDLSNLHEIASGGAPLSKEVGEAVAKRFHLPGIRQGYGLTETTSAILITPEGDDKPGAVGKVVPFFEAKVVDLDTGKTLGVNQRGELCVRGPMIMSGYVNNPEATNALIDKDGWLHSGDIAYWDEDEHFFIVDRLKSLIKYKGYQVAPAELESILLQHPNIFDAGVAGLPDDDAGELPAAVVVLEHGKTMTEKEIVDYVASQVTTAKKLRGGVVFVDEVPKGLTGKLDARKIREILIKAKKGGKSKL
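Biochemical qHTS of compounds, final roughly 60 µM downward over six points, against 10 nM purified firefly luciferase using Km concentrations of substrates (10 uM D-luciferin, 10 uM ATP) in Tris acetate pH 7.5 buffer; luminescence output.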
SMN2 splice up: qHTS Assay for Enhancers of SMN2 Splice Variant Expression | AID 1458, 2008 | HEK293 SMN2-luciferase splicing reporter, luminescence, 30-36 h | hit rate 2.8% among 210,000 | Potency, µM (top dose mostly 46.1 µM), for the others: at the top dose activity change, positive = activation, most hits filed as activators; also: % of control where 0% means no effect; nearly all actives have a fitted effect of over 55% in size
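HEK293 cells carry an SMN2 minigene-luciferase reporter in which exon 7 inclusion puts luciferase in frame. Cells were seeded at 2000 cells/well, attached for 10-12 hours, then exposed to compounds for 30-36 hours at 37C before ONE-Glo luminescence.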
ELG1 genotox: qHTS screen for small molecules that induce genotoxicity in human embryonic kidney (HEK293T) cells expressing luciferase-tagged ELG1; HEK293T ELG1-luciferase reporter, luminescence, 16 h; Potency, µM (series often up to 46 µM), inactives show top-dose activity change, positive = activation, actives largely listed as activators; hit rate 1.3% among 330,000; AID 504466, 2011; also: % of control where 0% means no effect; nearly all actives have a fitted effect of over 60% in size
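DMSO vehicle served as control against compound-treated ELG1-luciferase HEK293T cells; exposure lasted 16 hr at 37 °C and 5% CO2, followed by ONE-Glo luminescence detection after 30 min.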
NPC1 prom act: qHTS Assay for NPC1 Promoter Activators; Huh7 NPC1 promoter luciferase reporter, 24 h; hit rate 2.4% among 320,000; Potency, µM (highest dose often 9.22 µM), without a hit: top-dose activation, hits mostly activators; also: % of control where 0% means no effect; nearly all actives have a fitted effect of over 60% in size
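Quantitative HTS used a cell-based reporter: Huh7 cells stably bearing the NPC1 promoter upstream of luciferase were treated with compounds for 24 h, and promoter activation was read as luminescence.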
ELG1 DNA repair: qHTS screen for small molecules that inhibit ELG1-dependent DNA repair in human embryonic kidney (HEK293T) cells expressing luciferase-tagged ELG1 | AID 504467, 2011 | Potency, µM (top dose mostly 46.1 µM), without a hit: at the highest dose activity change, negative = inhibition, actives largely listed as inhibitors | hit rate 2.3% among 330,000 | HEK293T ELG1-luciferase reporter, luminescence, 16 h; DNA damage induced by 5-fluorouridine; also: % is scaled to controls: 0 for no effect and ±100 for the full control effect; nearly all actives have a fitted effect of over 55% in size
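Quantitative HTS, concentration-response format. 2,000 cells/well co-treated with 5-fluorouridine and compound, 16 hr in 5% CO2 at 37 °C; ONE-Glo luminescence read after 30 min.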
Starred values were filed as active, the others as inactive; ? = inconclusive; · = no result shown; [ ] = dose if it differs, or a comment. This is a sample that favours compounds with a hit; in the whole collection about 9.3% have one here. Calls follow the shape of the dose curve; as a rule, active = well fitted curve in the direction sought with a large enough effect; inconclusive = small, poorly fitted or top-dose-only effect, or another doubt; inactive = no such curve, though single readings can be large; an effect the other way counts as inactive or inconclusive. Potency is read from the fitted curve at half-maximal effect.

SMILES	Rab9 promoter act	FLuc modulator	SMN2 splice up	ELG1 genotox	NPC1 prom act	ELG1 DNA repair
COc1ccc2cc3cc(C(=O)Nc4cc(OC)c(OC)c(OC)c4)oc3nc2c1	-8%	2%	-9%	-14%	-1%	16µM*
Fc1ccc(C[n+]2csc3ccccc32)cc1	2%	7.6µM*	2%	4%	-4%	5%
COc1cccc(N2CCN(c3cnc4ccccc4n3)CC2)c1	1.6µM*	24µM*	14%	8%	?	?
CC(=O)c1ccc(S(=O)(=O)Nc2cccc(-c3cn4c(n3)SCC4)c2)cc1	5%	-15%	-40%	-6%	3%	?
COC(=O)c1ccc(Cl)c(-c2ccc(/C=N/NC(=O)Nc3ccccc3)o2)c1	1%	1%	22%	10%	-2%	-4%
CCOc1ccc(-c2ccc(SCC)nn2)cc1	0.63µM*	1.2µM*	4.5µM*	1.2µM*	0.71µM*	?
O=C(Nc1sc2c(c1C(=O)N1CCCCC1)CCCC2)c1ccccc1Cl	·	-20%	-13%	·	·	·
Cn1c2ccccc2c(=O)c2cc(C#Cc3cccc(N)c3)ccc21	-1%	4.8µM*	·	?	0%	?
O=C(CN1CCN(Cc2ccccc2Cl)CC1)N=Nc1c(O)[nH]c2ccccc12	-1%	-1%	14%	-3%	-2%	21µM*
Cc1oncc1C(=O)Nc1ccc2ccccc2c1	?	19µM*	·	?	?	?
COC(=O)c1ccc(NC(=O)C(=O)c2cn(CC(=O)N3CCOCC3)c3ccccc23)cc1	-3%	-12%	·	11%	-1%	-2%
Cc1coc2cc3oc(=O)c(CCC(=O)NC4CC4)c(C)c3cc12	10%	-3%	·	1%	21%	16%
CCN(CC)S(=O)(=O)c1ccc(NC2CCN(Cc3ccccc3)CC2)nc1	-10%	3%	·	10%	0%	-21%
Cc1cc(N2CCCCC2)n2ncc(-c3ccc(Cl)cc3)c2n1	2.8µM*	2.4µM*	-15%	2.1µM*	4µM*	?
CCS(=O)(=O)N1Cc2ccccc2CC1C(=O)N1CCN(c2ccccc2)CC1 (stereo unspecified)	-1%	1%	4%	-1%	9%	6%
O=C(Nc1ccc(Br)cc1)N1CCCC(O)C1 (stereo unspecified)	20%	-10%	4%	14%	10%	?
Cc1cccc(NC(=O)c2c(C)nn(-c3ccccc3)c2Cl)c1	?	13µM*	19%	11%	?	?
CC(C)Cn1c(NCCO)nc2ccccc21	-1%	-1%	-3%	2%	-3%	-8%
COC(=O)/C(=C\c1ccc2c(c1)c1ccccc1n2C)NC(=O)c1ccccc1	-5%	-3%	-14%[1.84 µM]	-7%	-1%	21µM*
COC(=O)c1ccc(N=NNc2ccc(C(=O)OC)cc2)cc1	?	?	?	18µM*	?	?
COCCN1Cc2cccc(C(=O)Nc3ccc4c(c3)OCCO4)c2C1=O	0%	21µM*	-19%	?	0%	?
CS(=O)(=O)N1CCN(c2ccc(NC(=O)c3ccccc3)cc2)CC1	1.8µM*	?	10µM*	?	3.5µM*	?
CCC(=O)Nc1ccc(NC(=S)NC(=O)c2oc3ccccc3c2C)cc1	-4%	0%	9%	10%	-4%	9%
O=C(O)c1c(-c2nccc3ccccc23)[nH]c(-c2ccccc2)c1S(=O)(=O)O	·	·	-11%[9.22 µM]	·	·	·
C=CCn1c(C)cc(C(=O)COC(=O)c2ccc(N)c([N+](=O)[O-])c2)c1C	1.3µM*	3µM*	13µM*	2.6µM*	4µM*	?
SMILES	Rab9 promoter act	FLuc modulator	SMN2 splice up	ELG1 genotox	NPC1 prom act	ELG1 DNA repair
N#Cc1nc(Cc2ccccc2)oc1NCc1ccccc1Cl	13%	?	-24%	-3%	8%	16%
CCC(Sc1nc(C)cc(C)n1)C(=O)Nc1nccs1 (stereo unspecified)	-2%	-6%	·	-14%	-14%	18µM*
CCOC(=O)c1ccc(S(=O)(=O)NNC(=O)c2cccc(N(C)C)c2)cc1	18%	19µM*	15%	0%	5%	29%
COc1ccc(C(CC(=O)O)c2ccc3c(c2)OCO3)cc1 (stereo unspecified)	-6%[1.84 µM]	3%	·	0%	-2%	6%
O=C(O)c1ccccc1-c1nc2ccccc2c(=O)n1O	-5%	1%	-1%	6%	-4%	4%
O=C1C(=O)c2ccccc2C(O)=C1CCCCl	-43%	-20%	·	-13%	-20%	18µM*
Cc1cc2ccccc2c(=O)[nH]1	-3%[1.84 µM]	1%	14%	5%	-4%	?
CCCn1c(C)cc(=O)c2cc(NC(=O)c3cnccn3)ccc21	0%	-2%	-40%	-1%	2%	-5%
Cc1ccc(N(C)S(=O)(=O)c2cccc(C(=O)Nc3ccc(N4CCOCC4)cc3)c2)cc1	-11%	-11%	·	-3%	-8%	16µM*
O=C(N/N=C/c1cccc([N+](=O)[O-])c1O)c1cccs1	-1%	13µM*	-63%	0%	-6%	-9%
O=C(Nc1ccc2ccccc2c1)c1cccnc1	1.4µM*	9.5µM*	?	?	4µM*	?
Fc1ccc(N=C2NN=C(c3cc(F)ccc3F)CS2)cc1	?	24µM*	22µM*	-3%	11%	?
O=C(Nc1ccc(Br)cc1)Nc1nc2c(s1)CCCCCC2	·	3%	·	·	·	·
CC(=O)c1cnc2cc(C)nn2c1C	3%	-2%	-10%	1%	-5%	12%
Cc1cc(C)cc(OCC(=O)Nc2ccc(-c3nc4ncccc4o3)cc2C)c1	·	1%	·	·	·	·
CCOC(=O)c1sc(=S)n(-c2cc(OC)ccc2OC)c1N	-4%	-12%	-5%	1%	-2%	3%
COc1ccc(CCN(C(=O)C(F)(F)F)C(C(=O)NC2CCCC2)c2cccs2)cc1OC (stereo unspecified)	-3%	0%	5%	-3%	0%	-11%
Cc1cc(C(=O)Nc2ccc3c(c2)OCCO3)co1	4.5µM*	3.4µM*	·	?	3.2µM*	?
